PubChem BioAssay AID624162 (National Center for Advancing Translational Sciences (NCATS), 2012)
This is one part of the list. Inconclusive results are not listed. The call rests on the fitted dose curve; in most records, active means well fitted inhibition curve with a large enough effect; inconclusive means small, poorly fitted or top-dose-only effect; inactive means no such curve, though single readings can be large or run the other way.

Biological target: Histone-lysine N-methyltransferase 2A (Homo sapiens) (UniProt Q03164)
Sequence (Q03164 whole entry, looked up, the tested form may be a part): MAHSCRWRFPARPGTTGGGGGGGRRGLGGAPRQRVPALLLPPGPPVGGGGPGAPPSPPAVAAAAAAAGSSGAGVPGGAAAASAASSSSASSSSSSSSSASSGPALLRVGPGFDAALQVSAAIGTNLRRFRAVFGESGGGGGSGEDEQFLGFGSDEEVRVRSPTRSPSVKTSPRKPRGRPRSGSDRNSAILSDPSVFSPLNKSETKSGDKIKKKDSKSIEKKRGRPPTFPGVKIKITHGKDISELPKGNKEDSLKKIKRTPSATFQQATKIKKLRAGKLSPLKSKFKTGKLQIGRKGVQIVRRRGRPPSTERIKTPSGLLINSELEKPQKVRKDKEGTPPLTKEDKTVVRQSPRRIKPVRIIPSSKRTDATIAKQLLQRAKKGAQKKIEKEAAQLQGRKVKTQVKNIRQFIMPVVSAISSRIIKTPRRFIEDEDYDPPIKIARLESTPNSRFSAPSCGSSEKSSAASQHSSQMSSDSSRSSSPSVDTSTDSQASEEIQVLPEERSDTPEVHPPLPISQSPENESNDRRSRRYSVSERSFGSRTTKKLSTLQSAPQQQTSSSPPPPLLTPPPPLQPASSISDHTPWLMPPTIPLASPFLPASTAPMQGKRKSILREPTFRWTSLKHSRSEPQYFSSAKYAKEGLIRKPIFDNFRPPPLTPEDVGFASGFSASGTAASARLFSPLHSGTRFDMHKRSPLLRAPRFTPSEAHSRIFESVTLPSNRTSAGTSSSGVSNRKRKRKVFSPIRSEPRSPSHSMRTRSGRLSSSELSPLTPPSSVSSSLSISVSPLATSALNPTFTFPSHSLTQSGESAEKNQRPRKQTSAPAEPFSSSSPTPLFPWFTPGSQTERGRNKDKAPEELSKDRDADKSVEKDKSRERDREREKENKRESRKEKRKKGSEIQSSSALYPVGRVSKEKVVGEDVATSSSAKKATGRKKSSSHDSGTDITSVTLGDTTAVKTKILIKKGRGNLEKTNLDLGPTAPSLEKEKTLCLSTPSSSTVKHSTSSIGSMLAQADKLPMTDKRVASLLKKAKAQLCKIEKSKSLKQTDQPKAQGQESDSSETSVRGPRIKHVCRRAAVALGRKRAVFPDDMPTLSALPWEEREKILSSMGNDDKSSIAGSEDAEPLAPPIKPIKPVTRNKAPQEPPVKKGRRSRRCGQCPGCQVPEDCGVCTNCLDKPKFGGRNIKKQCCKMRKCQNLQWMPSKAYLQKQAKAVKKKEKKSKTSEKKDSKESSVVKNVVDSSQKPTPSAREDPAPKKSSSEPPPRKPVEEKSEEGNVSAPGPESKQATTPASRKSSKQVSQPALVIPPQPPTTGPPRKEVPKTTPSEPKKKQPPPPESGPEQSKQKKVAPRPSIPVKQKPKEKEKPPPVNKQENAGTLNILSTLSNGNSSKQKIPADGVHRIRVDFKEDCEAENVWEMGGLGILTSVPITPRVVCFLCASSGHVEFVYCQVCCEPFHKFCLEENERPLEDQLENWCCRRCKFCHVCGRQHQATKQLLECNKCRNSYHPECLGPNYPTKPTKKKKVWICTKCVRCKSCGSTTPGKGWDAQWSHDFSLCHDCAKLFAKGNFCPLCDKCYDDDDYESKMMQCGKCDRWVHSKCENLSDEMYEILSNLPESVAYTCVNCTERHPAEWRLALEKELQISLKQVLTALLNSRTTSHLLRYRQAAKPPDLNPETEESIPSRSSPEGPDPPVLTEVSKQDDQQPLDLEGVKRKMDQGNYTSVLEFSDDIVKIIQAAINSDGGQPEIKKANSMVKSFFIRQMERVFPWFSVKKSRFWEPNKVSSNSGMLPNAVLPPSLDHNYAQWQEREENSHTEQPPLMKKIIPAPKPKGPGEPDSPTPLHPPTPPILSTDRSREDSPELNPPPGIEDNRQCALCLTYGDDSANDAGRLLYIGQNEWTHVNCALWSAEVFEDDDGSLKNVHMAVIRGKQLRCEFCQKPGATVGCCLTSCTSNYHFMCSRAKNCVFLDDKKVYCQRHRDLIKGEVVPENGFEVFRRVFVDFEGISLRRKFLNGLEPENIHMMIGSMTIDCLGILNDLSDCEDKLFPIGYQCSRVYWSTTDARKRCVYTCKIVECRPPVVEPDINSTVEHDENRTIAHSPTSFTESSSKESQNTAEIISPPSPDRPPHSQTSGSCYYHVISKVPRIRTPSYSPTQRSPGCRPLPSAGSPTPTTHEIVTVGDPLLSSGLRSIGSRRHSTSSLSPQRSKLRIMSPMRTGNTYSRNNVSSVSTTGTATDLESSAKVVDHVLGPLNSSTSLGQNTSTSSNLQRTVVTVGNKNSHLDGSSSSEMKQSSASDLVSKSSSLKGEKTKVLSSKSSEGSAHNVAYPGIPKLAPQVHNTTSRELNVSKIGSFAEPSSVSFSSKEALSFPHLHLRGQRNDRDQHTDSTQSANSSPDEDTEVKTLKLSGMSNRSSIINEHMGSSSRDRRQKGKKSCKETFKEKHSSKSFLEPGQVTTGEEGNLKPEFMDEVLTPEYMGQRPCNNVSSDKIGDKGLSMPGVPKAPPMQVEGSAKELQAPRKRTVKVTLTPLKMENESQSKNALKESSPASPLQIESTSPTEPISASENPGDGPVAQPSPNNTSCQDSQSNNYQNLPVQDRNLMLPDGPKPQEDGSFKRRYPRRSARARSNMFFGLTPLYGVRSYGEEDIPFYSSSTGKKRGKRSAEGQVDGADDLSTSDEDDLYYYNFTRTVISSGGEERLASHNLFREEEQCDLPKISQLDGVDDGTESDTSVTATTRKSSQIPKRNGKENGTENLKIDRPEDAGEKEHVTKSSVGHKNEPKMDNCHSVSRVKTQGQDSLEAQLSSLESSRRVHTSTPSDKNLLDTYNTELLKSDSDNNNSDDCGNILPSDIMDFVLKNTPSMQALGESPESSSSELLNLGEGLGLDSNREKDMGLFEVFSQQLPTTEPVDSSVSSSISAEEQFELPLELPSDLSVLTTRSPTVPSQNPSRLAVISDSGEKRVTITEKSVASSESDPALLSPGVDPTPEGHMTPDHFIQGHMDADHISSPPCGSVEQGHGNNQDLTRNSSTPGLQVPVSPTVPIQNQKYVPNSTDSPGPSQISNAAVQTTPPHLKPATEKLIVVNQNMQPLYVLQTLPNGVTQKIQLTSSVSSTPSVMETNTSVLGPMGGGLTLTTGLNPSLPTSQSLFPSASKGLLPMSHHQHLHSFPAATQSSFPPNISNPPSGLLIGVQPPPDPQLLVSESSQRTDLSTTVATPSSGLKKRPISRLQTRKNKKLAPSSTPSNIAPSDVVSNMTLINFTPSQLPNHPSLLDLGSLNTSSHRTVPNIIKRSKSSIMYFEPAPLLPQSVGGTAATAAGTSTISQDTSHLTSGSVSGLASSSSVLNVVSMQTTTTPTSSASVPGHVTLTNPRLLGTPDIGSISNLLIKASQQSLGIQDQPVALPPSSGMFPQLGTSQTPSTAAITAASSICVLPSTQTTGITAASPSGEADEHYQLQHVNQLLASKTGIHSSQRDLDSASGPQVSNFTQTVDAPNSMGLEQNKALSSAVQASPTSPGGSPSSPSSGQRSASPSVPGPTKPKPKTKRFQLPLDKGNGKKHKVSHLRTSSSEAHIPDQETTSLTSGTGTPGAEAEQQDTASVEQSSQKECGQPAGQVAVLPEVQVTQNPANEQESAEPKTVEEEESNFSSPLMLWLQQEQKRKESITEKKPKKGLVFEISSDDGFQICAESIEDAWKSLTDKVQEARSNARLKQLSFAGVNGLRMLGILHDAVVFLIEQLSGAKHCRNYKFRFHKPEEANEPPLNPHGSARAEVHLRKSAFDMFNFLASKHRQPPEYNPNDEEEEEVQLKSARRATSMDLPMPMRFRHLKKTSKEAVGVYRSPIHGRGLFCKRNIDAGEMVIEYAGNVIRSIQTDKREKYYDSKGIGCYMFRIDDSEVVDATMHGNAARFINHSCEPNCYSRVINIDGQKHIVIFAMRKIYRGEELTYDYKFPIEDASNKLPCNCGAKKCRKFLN
Test: qHTS Fluorescence Polarization (FP) Assay for Inhibitors of MLL CXXC domain - DNA interaction: HTRF Assay; further: nearly all actives have a fitted effect of over 80% in size
Conditions: MLL CXXC-DNA binding, biochemical; series mostly up to 172 µM; activity change, negative = inhibition: at the top concentration
Source text: The MLL (Mixed Lineage Luekemia) gene is involved in chromosomal translocation that results in either acute lymphoid leukemia (ALL) or acute myeloid leukemia (AML). Chromasomal translocation of MLL gene is responsible for the fusion of N-terminal MLL to more than 60 different partner genes in frame. Many of the MLL partner genes contain transcription activation domains or function as transcriptional activators. Despite the heterogeneity of fusion partners, the N-terminus of MLL fusion proteins always consists of the N-terminal menin binding motif and the CXXC domain. The MLL-CXXC domain specifically recognizes unmethylated CpG sequences of the HOX-A gene. Disruption of the MLL-CXXC and HOX-A gene interaction leads to down regulation of HOX-A gene expression and may potentially reverse leukemogenesis. We have miniaturized and optimized an in-vitro assay to screen for inhibitors of the MLL-CXXC domain and HOX-A DNA interaction, which could have utility in MLL fusion leukemias.
This is a hit validation assay that tests this hits identified in the primary screen in this secondary screen, using an HTRF a read-out.
NIH Molecular Libraries Probe Production Network [MLPCN]
NIH Chemical Genomics Center [NCGC]
PI Name: John Bushweller, University of Virgina
One microliter of 7microM GST-MLL-CXXC solution prepared in assay buffer (50 mM TRIS-HCl pH 7.5, 50 mM NaCl, 1 mM DTT, 0.05% BSA) was dispesed into a 1536 well plate. Compound solution and unlabeled HOX-A9 was tranferred into the assay plate using the Kalypsys 1536-pin tool and incubated at room temperature for 5 min. One microL of 50nM Biotinylated-HOX-A9 solution prepared in assay buffer was dispensed into the assay plate; centrifuge for 30 seconds at 1000 RPM; and incubated for 30 min at room temperature. Next, 3 microL/well detection reagent mixture of 2.8 nM Eu3+-Cryptate-anti-GST-AB and 100 nM Streptavidin linked XL665 (Cisbio, MA) was added. RT-FRET read was taken after 60min of room temp incubation using the PerkinElmer Envision plate reader equipped with Eu3+ HTRF optimized filter set; EX 337nm / EM […].
On the % scale 0 is the no-effect control and ±100 the full control effect.

Activity change, negative = inhibition, inactive:
COc1cc(/C=C2/C(=O)NN(c3ccc(F)cc3)C2=O)cc([N+](=O)[O-])c1O 84.9%, O=C1NN(c2ccccc2)C(=O)/C1=C/c1ccc(-c2cccc(C(=O)O)c2)o1 7.82%, COc1ccc(S(=O)(=O)/N=C2\C=C(NS(=O)(=O)c3ccccc3)C(=O)c3ccccc32)cc1 74.8%, COc1ccc(-c2onc3ccc(C(C)=O)cc23)cc1 6.05%
